A number with no mark means an inactive call. Where a call stands in place of a potency, no number is given. Calls of active or inactive are those of the source. Unless noted, calls come from the whole dose curve; as a rule, active = well fitted curve in the direction sought with a large enough effect in the repeat runs; inconclusive = weak or mixed curves; inactive = no such curve, though single readings can be large; an effect the other way counts as inactive or inconclusive.
Experiments:
[1] = qHTS assay to identify small molecule antagonists of the glucocorticoid receptor (GR) signaling pathway - cell viability counter screen (AID 720693); note: nearly all actives have a fitted effect of over 55% in size; note: potency is the fitted concentration of half-maximal effect
[2] = qHTS assay for identifying genotoxic compounds that show differential cytotoxicity against isogenic chicken DT40 cell lines with known DNA damage response pathways - wild type cell line (AID 743012); note: nearly all actives have a fitted effect of over 60% in size; note: potency is the fitted concentration of half-maximal effect
Procedure, shortened: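 First, wild type DT40 cells were plated at 300 per well and equilibrated about 0.5 h at 37 C/5% CO2. Next, compounds in DMSO were added and exposure lasted 40 h. Finally, CellTiter-Glo was added for 30 min at room temperature and luminescence recorded.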

[3] = qHTS assay for identifying genotoxic compounds that show differential cytotoxicity against isogenic chicken DT40 cell lines with known DNA damage response pathways - Rev3 mutant cell line (AID 743014); note: nearly all actives have a fitted effect of over 55% in size; note: potency is the fitted concentration of half-maximal effect
[4] = qHTS assay for identifying genotoxic compounds that show differential cytotoxicity against isogenic chicken DT40 cell lines with known DNA damage response pathways - Rad54/Ku70 mutant cell line (AID 743015); note: nearly all actives have a fitted effect of over 60% in size; note: potency is the fitted concentration of half-maximal effect
[5] = qHTS assay to identify small molecule antagonists of the androgen receptor (AR) signaling pathway using the MDA cell line - cell viability counter screen (AID 743041; note: nearly all actives have a fitted effect of over 45% in size)
Procedure, shortened: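 MDA-kb2 AR-luc cells (MMTV-luciferase, AR/GR responsive) treated with compounds plus R1881 agonist for 16 h at 37C. CellTiter-Fluor added at 15.5 h; fluorescence read after 30 min in the same wells.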

[6] = qHTS assay to identify small molecule antagonists of the thyroid receptor (TR) signaling pathway (AID 743065); note: nearly all actives have a fitted effect of over 55% in size; note: potency is the fitted concentration of half-maximal effect
Procedure, shortened: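 GH3.TRE-Luc rat pituitary cells (two TREs driving luciferase) were dosed with compound, then stimulated with 1 nM T3 (final) for 23.5 h at 37 C. ONE-Glo luminescence was the read-out, with CellTiter-Fluor fluorescence as the cytotoxicity counter-screen.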

[7] = system: thyroid hormone receptor (rat, GH3 cells); assay: qHTS assay to identify small molecule agonists of the thyroid receptor (TR) signaling pathway (AID 743066; calls by dose curve)
[8] = qHTS assay to identify small molecule antagonists of the estrogen receptor alpha (ER-alpha) signaling pathway - cell viability counter screen (AID 743074; calls by dose curve;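 note: HEK293 cells carrying ER-alpha-UAS-bla reporter stimulated with 17beta-estradiol; nearly all actives have a fitted effect of over 45% in size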; note: potency is the fitted concentration of half-maximal effect)
[9] = target: Estrogen receptor (Homo sapiens) (UniProt P03372); assay: qHTS assay to identify small molecule agonists of the estrogen receptor alpha (ER-alpha) signaling pathway (AID 743075; calls by dose curve; note: potency is the fitted concentration of half-maximal effect); conditions: HEK293 ER-alpha-UAS-bla, beta-lactamase FRET ratio, 18 h; activation: at 70.1 µM (top of the series)
Sequence of Estrogen receptor (Homo sapiens) (P03372 whole entry, looked up): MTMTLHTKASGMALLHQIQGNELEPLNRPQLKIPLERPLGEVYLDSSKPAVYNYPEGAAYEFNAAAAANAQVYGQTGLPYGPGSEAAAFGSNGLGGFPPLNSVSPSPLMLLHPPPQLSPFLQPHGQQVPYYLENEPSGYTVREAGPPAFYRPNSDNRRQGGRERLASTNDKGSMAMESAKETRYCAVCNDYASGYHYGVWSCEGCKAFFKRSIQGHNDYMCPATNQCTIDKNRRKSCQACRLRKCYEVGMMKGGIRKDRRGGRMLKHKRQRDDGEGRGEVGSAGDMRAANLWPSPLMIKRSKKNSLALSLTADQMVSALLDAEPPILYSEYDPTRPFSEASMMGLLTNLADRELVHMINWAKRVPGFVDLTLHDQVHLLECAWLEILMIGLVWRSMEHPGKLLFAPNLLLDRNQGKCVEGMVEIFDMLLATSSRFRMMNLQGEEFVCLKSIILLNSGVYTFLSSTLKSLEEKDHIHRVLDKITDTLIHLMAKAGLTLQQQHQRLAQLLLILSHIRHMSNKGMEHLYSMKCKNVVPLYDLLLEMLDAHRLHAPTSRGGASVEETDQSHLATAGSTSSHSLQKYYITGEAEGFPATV

[10] = target: Estrogen receptor (Homo sapiens) (UniProt P03372); assay: qHTS assay to identify small molecule agonists of the estrogen receptor alpha (ER-alpha) signaling pathway using the BG1 cell line (AID 743079); conditions: BG1Luc4E2 cells, ERE-luciferase agonist, 22 h; note: nearly all actives have a fitted effect of over 20% in size
[11] = qHTS assay to identify small molecule antagonists of the estrogen receptor alpha (ER-alpha) signaling pathway using the BG1 cell line (AID 743080; calls by dose curve;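 note: BG1 cells stimulated with 17beta-estradiol alongside compound; nearly all actives have a fitted effect of over 25% in size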; note: potency is the fitted concentration of half-maximal effect)
Procedure, shortened: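 After 5 days in phenol-red-free 10% charcoal-stripped FBS medium, BG1-Luc-4E2 cells were seeded, left 24 h at 37 C, co-treated with compounds and 17beta-estradiol for 21.5 h, then assayed for viability and luciferase.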

[12] = qHTS assay to identify small molecule antagonists of the estrogen receptor alpha (ER-alpha) signaling pathway using the BG1 cell line - cell viability counter screen (AID 743081);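 note: compound given together with 17beta-estradiol as the ER stimulus; nearly all actives have a fitted effect of over 45% in size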; note: potency is the fitted concentration of half-maximal effect
[13] = target: Estrogen receptor (Homo sapiens) (UniProt P03372); assay: qHTS assay to identify small molecule antagonists of the estrogen receptor alpha (ER-alpha) signaling pathway (AID 743069; active = well fitted curve in the direction sought with a large enough effect in the signal ratio in the repeat runs, not every such curve was filed as active; inconclusive = weak or mixed curves, or effect the other way; inactive = no such curve, though single readings can be large or run the other way; the % refers to the signal ratio; note: potency is the fitted concentration of half-maximal effect)
Procedure, shortened: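 HEK293 ER-alpha-UAS-bla GripTite cells, held overnight in 2% charcoal-stripped FBS, 5,000 cells/well, preincubated 4 h, then compound plus 17beta-estradiol for 18 h at 37C. Beta-lactamase read by LiveBLAzer B/G FRET substrate, 2 h at room temperature.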

[14] = target: Aromatase (Homo sapiens) (UniProt P11511); assay: qHTS assay to identify aromatase inhibitors (AID 743083); note: nearly all actives have a fitted effect of over 55% in size; note: potency is the fitted concentration of half-maximal effect
Sequence of Aromatase (Homo sapiens) (P11511 whole entry, looked up): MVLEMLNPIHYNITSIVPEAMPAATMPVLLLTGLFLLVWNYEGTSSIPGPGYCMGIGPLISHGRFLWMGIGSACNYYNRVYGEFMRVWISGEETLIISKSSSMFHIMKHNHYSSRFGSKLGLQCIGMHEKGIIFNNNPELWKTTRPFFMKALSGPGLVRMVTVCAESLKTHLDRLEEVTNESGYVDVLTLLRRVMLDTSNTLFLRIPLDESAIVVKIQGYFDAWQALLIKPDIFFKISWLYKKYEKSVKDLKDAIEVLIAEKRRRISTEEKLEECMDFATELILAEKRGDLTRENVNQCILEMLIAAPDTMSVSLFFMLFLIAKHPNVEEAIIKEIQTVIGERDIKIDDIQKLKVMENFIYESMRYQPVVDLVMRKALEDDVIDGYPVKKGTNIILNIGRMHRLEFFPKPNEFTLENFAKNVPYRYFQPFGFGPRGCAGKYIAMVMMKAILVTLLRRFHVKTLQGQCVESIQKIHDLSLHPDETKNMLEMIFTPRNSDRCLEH

[15] = qHTS assay to identify small molecule antagonists of the thyroid receptor (TR) signaling pathway - cell viability counter screen (AID 743064); note: nearly all actives have a fitted effect of over 50% in size; note: potency is the fitted concentration of half-maximal effect
Procedure, shortened: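 GH3.TRE-Luc cells, 4 h pre-plating; cpd + T3 1 nM final; 37 °C 23.5 h; CellTiter-Fluor 30 min; fluorescence read.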

[16] = target: Androgen receptor (Homo sapiens) (UniProt P10275); assay: qHTS assay to identify small molecule antagonists of the androgen receptor (AR) signaling pathway using the MDA cell line (AID 743042; note: nearly all actives have a fitted effect of over 55% in size; note: potency is the fitted concentration of half-maximal effect)
Sequence of Androgen receptor (Homo sapiens) (P10275 whole entry, looked up): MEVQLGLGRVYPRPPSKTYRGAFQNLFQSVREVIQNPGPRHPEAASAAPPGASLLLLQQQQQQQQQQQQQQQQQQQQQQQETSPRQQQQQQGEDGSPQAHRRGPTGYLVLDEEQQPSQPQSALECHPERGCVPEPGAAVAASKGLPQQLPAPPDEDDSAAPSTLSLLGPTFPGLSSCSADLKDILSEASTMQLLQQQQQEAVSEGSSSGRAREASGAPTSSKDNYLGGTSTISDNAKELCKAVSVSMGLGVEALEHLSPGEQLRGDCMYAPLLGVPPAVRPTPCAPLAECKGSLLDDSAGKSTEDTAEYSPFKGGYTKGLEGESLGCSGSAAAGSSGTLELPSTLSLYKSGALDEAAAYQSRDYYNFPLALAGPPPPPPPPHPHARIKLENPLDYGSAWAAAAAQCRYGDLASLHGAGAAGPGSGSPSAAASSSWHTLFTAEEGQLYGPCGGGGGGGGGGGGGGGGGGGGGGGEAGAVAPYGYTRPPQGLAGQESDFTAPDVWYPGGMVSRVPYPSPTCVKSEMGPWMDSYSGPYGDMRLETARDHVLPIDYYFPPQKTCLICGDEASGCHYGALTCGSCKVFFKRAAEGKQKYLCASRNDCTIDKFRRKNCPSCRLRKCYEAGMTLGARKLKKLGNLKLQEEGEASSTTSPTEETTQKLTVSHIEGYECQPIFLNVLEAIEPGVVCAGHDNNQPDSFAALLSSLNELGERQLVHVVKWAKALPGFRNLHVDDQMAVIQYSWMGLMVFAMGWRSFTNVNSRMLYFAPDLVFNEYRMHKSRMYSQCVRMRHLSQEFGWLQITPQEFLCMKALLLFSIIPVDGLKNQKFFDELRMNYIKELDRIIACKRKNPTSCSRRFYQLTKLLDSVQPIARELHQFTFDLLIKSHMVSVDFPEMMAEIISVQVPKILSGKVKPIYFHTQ
Procedure, shortened: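 MDA-kb2 breast carcinoma cells carrying MMTV-luciferase (AR/GR responsive) were co-treated with compounds and the agonist R1881 for 16 h at 37C. Inhibition read as ONE-Glo luminescence; CellTiter-Fluor fluorescence measured in parallel for cytotoxicity.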

[17] = target: Androgen receptor (Homo sapiens) (UniProt P10275); assay: qHTS assay to identify small molecule agonists of the androgen receptor (AR) signaling pathway using the MDA cell line (AID 743040; note: nearly all actives have a fitted effect of over 20% in size)
Procedure, shortened: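 MDA-kb2 breast carcinoma cells carrying MMTV-luciferase (responsive to AR and GR), plated 5 h then treated 16 h with compounds at 37C, 0% CO2. Read-out was ONE-Glo luminescence after 30 min at room temperature.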

[18] = qHTS assay to identify small molecule antagonists of the androgen receptor (AR) signaling pathway - cell viability counter screen (AID 743033; note: nearly all actives have a fitted effect of over 45% in size)

| SMILES | Potency [1] | Potency [2] | Potency [3] | Potency [4] | Potency [5] | Potency [6] | Potency [7] | Potency [8] | Potency [9] | activation ([10]; at 70.3 µM (top of the series)) [%] | Potency [11] | Potency [12] | Potency [13] | activation ([10]; at 32.5 µM (top of the series)) [%] | Potency [14] | Potency [15] | Potency [16] | Potency [17] | Potency [18] |
| --- | --- | --- | --- | --- | --- | --- | --- | --- | --- | --- | --- | --- | --- | --- | --- | --- | --- | --- | --- |
| O=C1CCCCCN1SSN1CCCCCC1=O | inactive | 13.7 µM (active) | 19.3 µM (active) | 15.4 µM (active) | inactive | 27.3 µM (active) | inactive | inactive | inactive | -12.6 | inactive | inactive | – | – | – | – | – | – | – |
| Cc1onc(-c2ccccc2Cl)c1C(=O)N[C@@H]1C(=O)N2[C@@H]1SC(C)(C)[C@@H]2C(=O)O | inactive | inactive | inactive | inactive | inactive | – | – | inactive | inactive | – | inactive | inactive | inactive | -4.31 | inactive | – | – | – | – |
| COc1cccc(N)c1 | inactive | inactive | inactive | inactive | inactive | – | inactive | inactive | – | – | – | inactive | – | – | – | inactive | – | – | – |
| CCCCCCCCCCCCCCCS(=O)(=O)Oc1ccccc1 | inactive | inactive | inactive | inactive | inactive | inactive | inactive | inactive | inactive | -9.91 | inactive | inactive | inactive | – | inactive | inactive | – | – | – |
| C[n+]1cc2c3c(ccc2c2ccc4cc5c(cc4c21)OCO5)OCO3 | 6.74 µM (active) | 1.5 µM (active) | 2.11 µM (active) | 1.5 µM (active) | – | 2.66 µM (active) | – | 10.7 µM (active) | 15.1 µM [inconclusive] (active) | – | – | – | – | – | 11.9 µM (active) | 2.98 µM (active) | 18.8 µM (active) | – | – |
| CC/C(=C(\c1ccc(O)cc1)c1ccc(OCCN(C)C)cc1)c1ccccc1 | 24.6 µM (active) | 2.74 µM (active) | 0.434 µM (active) | 1.09 µM (active) | inactive | 12.2 µM (active) | inactive | 39 µM (active) | – | – | – | 68.7 µM (active) | – | – | 0.0217 µM (active) | 5.46 µM (active) | – | inactive | – |
| CCN(Cc1cccnc1)C(=O)c1cccc(Cl)c1[C@]1(C)C(=O)N(Cc2ccc(OC)cc2OC)c2ccc(Cl)cc21 | inactive | 5.09 µM (active) | 7.19 µM (active) | 5.09 µM (active) | – | 2.55 µM (active) | inactive | inactive | – | – | – | – | – | – | 16.1 µM (active) | 4.54 µM (active) | 12.8 µM (active) | inactive | – |
| CC1=C(C(=O)OC(C)C)C(c2cccc([N+](=O)[O-])c2)C(C(=O)OC2CN(C(c3ccccc3)c3ccccc3)C2)=C(N)N1 (centres undefined) | 8.49 µM (active) | 18.8 µM (active) | 18.8 µM (active) | 13.3 µM (active) | inactive | 2.98 µM (active) | – | 23.9 µM (active) | – | – | – | – | – | – | 29.8 µM (active) | 2.98 µM (active) | – | – | – |
| CCCCCCCCCCn1cc[n+](CCCCCCCCCC)c1C | 13.8 µM (active) | 0.273 µM (active) | 0.109 µM (active) | 0.122 µM (active) | – | 3.86 µM (active) | – | 19.5 µM (active) | – | – | 8.64 µM (active) | 48.6 µM (active) | 61.7 µM [cytotoxic] (active) | – | 5.45 µM (active) | 6.87 µM (active) | 2.17 µM (active) | inactive | – |
| O=C(c1ccc(F)cc1)C1CCN(CCn2c(=O)[nH]c3ccccc3c2=O)CC1 | inactive | – | inactive | – | inactive | inactive | inactive | inactive | inactive | 21.8 | inactive | inactive | inactive | – | inactive | inactive | inactive | inactive | inactive |
| CN(C)[C@@H]1C(=O)C(C(N)=O)=C(O)[C@@]2(O)C(=O)C3=C(O)c4c(O)ccc(Cl)c4[C@@H](O)[C@H]3C[C@@H]12 | inactive | inactive | – | inactive | inactive | inactive | inactive | inactive | – | – | – | inactive | – | – | inactive | – | – | – | inactive |
